Data taken from the supplement of paper PMC11219838.

These molecules were tested on Caenorhabditis elegans L1 (N2) (assay: survival and reproduction score of C. elegans L1 (0: 0-10 living worms, 1: 11-20, 2: 21-50, 3: >50, 4: overgrown) (score 0-4); higher = more worms, less nematicidal, active = 1 or less; extreme values may be limits of the assay). Settings: 60 µM; 6 days; temperature: 20 °C.
How it was run: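 In liquid NGM with E. coli HB101, approximately 20 synchronized C. elegans N2 L1s per 96-well well were exposed to compound at 60 µM final (0.6% v/v DMSO) for 6 days at 20 °C with shaking at 200 rpm in sealed plates. Survival and reproduction were judged under a dissection microscope as an ordinal rating of living worms per well. Ratings went from 0 (0–10 worms) to 4 (overgrown, starved) and were averaged over two biological replicates.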

| Compound | survival and reproduction score |
| --- | --- |
| Cc1cccc(-c2noc(COc3ccc(C)c(C)c3)n2)c1 | 4 (inactive) |
| COc1ccc(Cl)cc1-c1noc(-c2ccccc2)n1 | 1 (active) |
| CCCc1nnc(CSc2nnc(-c3ccc(Cl)cc3)o2)o1 | 1 (active) |
| CCc1ccc(C(=O)Nc2ccccc2-c2nc(-c3ccncc3)no2)cc1 | 4 (inactive) |
| Cc1cc(C)cc(OCc2nc(-c3ccccc3Cl)no2)c1 | 4 (inactive) |
| COc1ccc(Cl)cc1NC(=O)CSc1nnc(-c2ccncc2)o1 | 4 (inactive) |
| Fc1ccc(-c2nc(-c3ccc(Cl)cc3)no2)cc1 | 4 (inactive) |
| COc1ccccc1-c1nnc(SCC(=O)OCc2ccccc2)o1 | 4 (inactive) |
| CCc1nnc(NC(=O)CSc2nnc(-c3cccc(C)c3)o2)s1 | 4 (inactive) |
| O=C(CSc1nnc(-c2ccco2)o1)Nc1ccc(Br)cn1 | 4 (inactive) |
| Cc1cccc(OC(C)c2nc(-c3ccncc3)no2)c1 (centres undefined) | 4 (inactive) |
| CCNC(=O)c1ccccc1-c1nc(-c2ccc(OC)cc2)no1 | 4 (inactive) |
| Clc1ccccc1-c1noc(-c2ccncc2)n1 | 4 (inactive) |
| Cc1ccc(CSc2nnc(-c3ccco3)o2)cc1 | 0 (active) |
| CCOC(=O)c1c(NC(=O)CSc2nnc(-c3ccc(Cl)cc3)o2)sc(C)c1C | 4 (inactive) |
| Cc1ccccc1CSc1nnc(-c2ccco2)n1C | 2 (inactive) |
| CN(C(=O)CSc1nnc(-c2ccccc2)o1)c1ccccc1 | 4 (inactive) |
| COc1cccc(-c2nnc(SCC(=O)Nc3cccc(C(F)(F)F)c3)o2)c1 | 4 (inactive) |
| O=C(CSc1nnc(-c2cccnc2)o1)c1ccc(Br)cc1 | 4 (inactive) |
